TGFb inhibitor = TGF-b pathway inhibition. 1.2% of 410,000 active. HepG2 CAGA-GFP TGF-b/SMAD3 reporter, GFP fluorescence, 18 h; TGF-beta stimulated, 500 pg/mL final. Potency, µM (titrated, usually from 46.1 µM), for the others: top-dose activity, negative = inhibition, actives largely listed as inhibitors; further: potency means the concentration at half of the fitted maximal effect; on the % scale 0 is the no-effect control and ±100 the full control effect; nearly all actives have a fitted effect of over 65% in size
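Using HEPG2 CAGA-GFP reporter cells at 1000 cells/well, we pinned test compounds, stimulated with recombinant TGF-beta (500 pg/mL final) and measured total well GFP after 18 h.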
S-ASM inh = blocks human secretory acid sphingomyelinase; P17405; placental ASM, HMU-PC fluorogenic substrate, 60 min; Potency, µM (doses to about 57.5 µM), for the others: at the top dose activity change, negative = inhibition, usual class: inhibitors; 0.006% of 340,000 active; AID 504937; further: potency means the concentration at half of the fitted maximal effect
Target sequence (P17405 47-631 limits assumed): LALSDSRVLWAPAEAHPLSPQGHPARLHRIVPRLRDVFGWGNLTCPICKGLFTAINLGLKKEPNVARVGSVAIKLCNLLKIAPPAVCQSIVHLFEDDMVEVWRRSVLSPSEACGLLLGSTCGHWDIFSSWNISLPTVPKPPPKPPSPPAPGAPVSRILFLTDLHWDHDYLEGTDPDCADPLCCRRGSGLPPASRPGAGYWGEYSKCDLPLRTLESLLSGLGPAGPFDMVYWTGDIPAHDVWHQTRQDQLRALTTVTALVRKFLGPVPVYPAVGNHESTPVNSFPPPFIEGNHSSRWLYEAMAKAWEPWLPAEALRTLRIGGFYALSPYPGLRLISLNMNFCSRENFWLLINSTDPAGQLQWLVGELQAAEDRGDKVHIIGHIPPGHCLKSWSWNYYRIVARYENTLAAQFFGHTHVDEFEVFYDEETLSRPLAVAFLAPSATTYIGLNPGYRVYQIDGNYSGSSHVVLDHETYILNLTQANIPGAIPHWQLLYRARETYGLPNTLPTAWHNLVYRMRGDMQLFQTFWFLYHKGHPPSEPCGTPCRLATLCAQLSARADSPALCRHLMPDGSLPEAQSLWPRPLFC
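Fluorescence read-out (Ex 386 nm, Em 447 nm) after stopping the reaction at pH 10. Enzyme: ASM from human placenta; substrate HMU-PC0, 9 uM final; 60 min, 37 °C. Compound preincubation 10 min, ambient temperature.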
IL1B secr inh = inflammasome signaling inhibition, IL-1 beta readout; THP-1 LPS/ATP IL-1B secretion, AlphaLISA, 16 h; stronger effect = lower value; activity change, % at 57.5 µM; 4.7% of 360,000 active; in the data active means activity change below about -50%; inconclusive means mostly about -30% to -49%; further: on the % scale 0 is the no-effect control and ±100 the full control effect
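Secreted IL-1B measured by AlphaLISA bead assay after 16 h compound exposure of THP-1 cells; compounds (final up to 57.5 uM) added 1 h before LPS (250 ng/mL) and ATP (1.25 mM) stimulation; lower signal means less secretion.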
HepG2 viability = HepG2 cytotoxicity, counter-screen for TGF-b inhibitors; HepG2 CAGA-GFP viability, ATP luminescence, 18 h; AID 588856; Potency, µM (top dose mostly 46.1 µM), for inactives: at the highest dose activity change, negative = cytotoxicity, usual class: cytotoxic; 0.76% of 410,000 active; further: potency means the concentration at half of the fitted maximal effect
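HepG2 CAGA-GFP cells (1000/well, DMEM with 1% FBS) received compound, then TGF-beta at 500 pg/mL final, and were incubated 18 hours at 37 degrees C. Viability was read by CellTiter-Glo luminescence. Media-only wells were set as complete cell-killing and DMSO as no toxicity.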
TDP1 cell noCPT = qHTS for Inhibitors of human tyrosyl-DNA phosphodiesterase 1 (TDP1): qHTS in cells in absence of CPT | DT40 Tdp1-/- hTDP1 cells, no CPT, ATP luminescence, 48 h | Potency, µM (highest dose often 46.2 µM), inactives show at the highest dose activity change, negative = growth inhibition, most hits filed as inhibitors | 15% of 420,000 active; further: potency means the concentration at half of the fitted maximal effect; on the % scale 0 is the no-effect control and ±100 the full control effect; nearly all actives have a fitted effect of over 55% in size
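Luminescent ATP content (CellTiter-Glo) served as the growth readout. Knockout chicken DT40 cells expressing human TDP1 were exposed to compounds without camptothecin for a minimum 48 hr at 37 °C.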
DT40 TDP1 CPT = growth inhibition of DT40 Tdp1-/-;hTDP1 cells with camptothecin (screen for TDP1 inhibitors); chicken DT40 Tdp1-/-;hTDP1 cells + 20 nM CPT, ATP luminescence, 48 h; 12% of 420,000 active; Potency, µM (doses to about 46.2 µM), for the others: top-dose activity change, negative = growth inhibition, actives largely listed as inhibitors; AID 686979; further: potency means the concentration at half of the fitted maximal effect; on the % scale 0 is the no-effect control and ±100 the full control effect; nearly all actives have a fitted effect of over 55% in size
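Chicken DT40 Tdp1-/- cells complemented with human TDP1, 400 cells/well, exposed to compounds plus 20 nM camptothecin for at least 48 h at 37 C; viability read as ATP content by CellTiter-Glo luminescence.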
Starred values were filed as active, the others as inactive; i = inactive; ? = inconclusive; / = no result given. Shown are actives, neighbours in structure and some others; about 19% of the full set was active somewhere. Unless noted, the call rests on the fitted dose curve; in most records, active means well fitted curve in the direction sought with a large enough effect; inconclusive means small, poorly fitted or top-dose-only effect, or another doubt; inactive means no such curve, though single readings can be large; an effect the other way counts as inactive or inconclusive.

SMILES | TGFb inhibitor | S-ASM inh | IL1B secr inh | HepG2 viability | TDP1 cell noCPT | DT40 TDP1 CPT
O=C(NCCc1ccccc1)/C(=C\c1cccc([N+](=O)[O-])c1)NC(=O)c1ccco1 | -8% | -3% | 3 | -1% | ? | ?
Cc1ccc(C(=O)CCC(=O)OCC(=O)NNC(=O)c2ccc([N+](=O)[O-])cc2)cc1 | -5% | -2% | 0 | -37% | -16% | -18%
c1ccc(Nc2nc3ccccc3o2)cc1 | -6% | -3% | 18 | -2% | -8% | -25%
COc1ccc(NC(=O)CN2C(=O)NC(C)(Cc3ccc(OC)c(OC)c3)C2=O)cc1 (stereo not drawn) | -7% | / | 21 | 7% | -3% | 1%
COc1cccc(-c2nc(CS(=O)(=O)CC(=O)Nc3ccc(C)c(Cl)c3)c(C)o2)c1 | 1% | / | / | -23% | -15% | -4%
COc1ccc(C(=O)Nc2ccc(N3CCOCC3)cc2)cc1S(=O)(=O)N1CCOCC1 | -24% | 1% | 9 | 11% | -9% | -17%
C#CCOCCOCCOCCNc1nc(N2CCOCC2)nc(N2CCN(C(=O)CCCCCCCCCCNC(=O)[C@H](CO)n3cc(CCCSC)nn3)CC2)n1 | ? | -2% | -14 | -20% | ? | 23µM*
COc1cc(C(=O)NCCCNc2nc3cc(C)c(C)cc3cc2C#N)cc(OC)c1OC | -9% | i | -19 | -8% | 23µM* | ?
CSc1cccc(CN2CCC(Oc3ccc(C(=O)N4CCCCC4)cc3)CC2)c1 | 0% | -1% | -88* | -14% | -25% | ?
CCOC(=O)C1CCCN(C(=O)c2ccc(C(F)(F)F)nc2C)CC1 (stereo not drawn) | 22% | / | 17 | 3% | -2% | 11%
Cc1nn(C)c(Sc2ccccc2N)c1[N+](=O)[O-] | -11% | 1% | 16 | 12% | ? | ?
CCC(C)[C@H](NC(=O)N1CCn2c1nc1ccccc12)C(=O)NCCc1ccc(OC)c(OC)c1 (stereo partly drawn) | ? | -1% | -9 | -36% | 16µM* | 15µM*
NC(=O)CCN(C1CCCCC1)S(=O)(=O)c1cccc2nsnc12 | 16% | -4% | 1 | 7% | -2% | 7%
CC(=O)c1c(C(C)=O)c(C)n(-c2ccc(O)cc2)c1C | 10% | -1% | 13 | 9% | -12% | -15%
Cc1c(C(=O)Nc2ccc(S(=O)(=O)N(C)C3CCN(C)CC3)cc2)oc2c(Cl)cccc12 | ? | -15% | -96* | -111% | ? | ?
CCOc1ccc(/C=C/C(=O)c2ccc(-c3ccccc3)cc2)cc1 | 0% | 25% | -9 | -3% | ? | ?
O=C(C(=O)N1CCC(Cc2ccccc2)CC1)c1ccccc1 | / | / | 11 | / | 16µM* | ?
Cc1[nH]c2ccccc2c1SCCN | 0% | -1% | -15 | -22% | ? | ?
c1ccc(Cn2ncc3c(N4CCN(C(c5ccccc5)c5ccccc5)CC4)ncnc32)cc1 | 6% | -2% | -1 | 12% | 21µM* | 18µM*
Cc1ccc(O)c(Nc2c3ccccc3nc3ccccc23)c1 | ? | i | -95* | -25% | ? | 16µM*
Cc1c(Cl)cccc1NC(=O)CNC(=O)Cc1n[nH]c(=O)c2ccccc12 | -2% | 0% | 26 | 0% | -18% | ?
CCOc1ccccc1CNC(=O)C1CCN(S(=O)(=O)N2CCC(C)CC2)CC1 | -5% | / | -19 | -13% | ? | ?
COc1cccc(/C=C(\C#N)c2nc3ccc(C)cc3[nH]2)c1 | -12% | / | / | -55% | 18µM* | 18µM*
O=C(Nc1ccc(F)c(Cl)c1)c1ccc2c(=O)n3c(nc2c1)CCCCC3 | -19% | ? | -10 | -13% | 21µM* | 16µM*
COc1ccccc1N(C)S(=O)(=O)c1ccc(C(=O)Nc2ccc3nc(C)sc3c2)cc1 | ? | -14% | 7 | -22% | ? | 16µM*
SMILES | TGFb inhibitor | S-ASM inh | IL1B secr inh | HepG2 viability | TDP1 cell noCPT | DT40 TDP1 CPT
Cc1nc2c(cnn2-c2ccccc2Cl)c(=O)n1-c1ccc(C(C)C)cc1 | -12% | -1% | 17 | -27% | 21µM* | ?
CNC(=O)c1ccc2nc(CCc3ccccc3)oc2c1 | -1% | / | / | -17% | -2% | 1%
CCN(c1ccccc1)S(=O)(=O)c1ccc(C(=O)N(CCCN(C)C)c2nc3c(C)cccc3s2)cc1 | ? | -4% | -71* | -60% | ? | ?
COc1ccccc1NC(=O)/C(C#N)=C/c1cccn1C | -14% | 4% | 9 | -21% | -27% | -15%
CCCCCc1cc(=O)oc2c(C(CCN3CCCC3)c3cc(OC)c(OC)c(OC)c3)c(OC)cc(OC)c12 (stereo not drawn) | ? | -9% | -5 | 16µM* | 16µM* | 5.8µM*
Cn1c(/C(C#N)=C(\O)c2cccc(F)c2)nc2ccccc21 | 21% | -1% | 2 | -25% | ? | -1%
COc1cccc(-c2ccnc(-n3ncc(C(=O)NCC(C)(C)CN(C)C)c3C)n2)c1 | / | / | / | / | 4% | 7%
CC(=O)NC(CC(C)C)C(=O)O (stereo not drawn) | 28% | -1% | 8 | -2% | -5% | 6%
O=C(CSc1cn(CCNC(=O)c2c(F)cccc2F)c2ccccc12)Nc1ccc(F)cc1 | ? | / | / | -40% | 16µM* | ?
COc1ccc(NC(=O)CN2CCCN(S(=O)(=O)c3ccc(Br)cc3)CC2)c(OC)c1 | ? | / | / | -26% | 23µM* | ?
COc1ccccc1N1CCN(C(=O)Cn2ncc3c(=O)oc4ccc(C)cc4c32)CC1 | -7% | / | / | -21% | ? | -27%
O=C(Cc1ccccc1)Nc1ncccn1 | -8% | 0% | 20 | -4% | 4% | 8%
O=C(NCc1ccccn1)c1cccc(S(=O)(=O)N2CCc3ccccc32)c1 | -17% | 0% | 8 | -23% | ? | ?
COc1cc(CNCc2ccccc2)ccc1OCC(O)c1ccccc1 (stereo not drawn) | 5% | 1% | -7 | -5% | ? | -25%

Screens as filed in PubChem BioAssay.
